# Hsp90 block – tumor Hsp90 inhibitors, primary screen, cell lysate, fluorescence polarization, NCI-N417 lysate; Heat shock protein HSP 90-alpha (Homo sapiens), P07900; Cy3B-geldanamycin FP displacement; inhibition, % at 30 µM; 64,000 tested, 0.35% active; AID 429, 2006;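 active = inhibition above 50%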;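 also: 0% = tracer plus lysate wells and 100% = tracer alone without lysate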
# DUSP1 inh – MKP-1 phosphatase inhibitors, primary screen, biochemical, in vitro; Dual specificity protein phosphatase 1 (Homo sapiens), P28562; recombinant MKP-1, OMFP hydrolysis fluorescence; inhibition, %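 (compounds tested at a single concentration somewhere between 10 and 100 µM)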; 65,000 tested, 0.15% active; AID 374, 2006;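 active = inhibition above about 50%, limit read from the data; inconclusive = inhibition over screen mean plus 3 SD, below that limit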;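 also: 0% = DMSO max control wells and 100% = wells with enzyme stopped by NaOH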
# Abs 340nm – compound light absorbance at 340 nm, profiling panel, artefact control, biochemical, MLSMR library, data from PS, PMK, MK assays | compound absorbance at 340 nm, fold over control | fold change at 10 µM | 65,000 tested, under 10 active | AID 708, 2007;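 active = at 10 µM dose, initial 340 nm absorbance at least 2 fold that of control wells; inactive = change under 2 fold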;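 also: initial absorbance extrapolated from kinetic A340 decline of NADH oxidation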
# NADH coupling – inhibitors of PK/LDH coupling enzymes, profiling panel, artefact control, biochemical, MLSMR library; coupled PK/LDH NADH assays, four targets; IC50, µM (highest dose often 10 µM), for inactives: at the top dose inhibition; 65,000 tested, 0.02% active;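 active = single-dose screening hits from any of four coupled enzyme assays that gave an IC50 when retested across doses; inconclusive = no clear call, values can overlap the other calls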;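 also: the DPM-DC format reads NADH fluorescence rather than 340 nm absorbance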
# Autofluor 339 – intrinsic fluorescence of library compounds, ex339/em460 – biochemical, MLSMR library, data from DPM-DC assay, artefact control, profiling panel; fluorescence fold increase at 10 µM; 65,000 tested, 5.5% active; compound autofluorescence, ex339/em460 nm, NADH buffer; stronger effect = higher value; 1 = no-compound wells, NADH background;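 active = at 10 µM, mean starting fluorescence two-fold or more over control wells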;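 also: signal is the first read of a kinetic run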
# Cdc25B block – inhibitors of Cdc25B phosphatase catalytic domain, primary screen, biochemical, OMFP fluorescence | M-phase inducer phosphatase 2 (Homo sapiens), P30305 | recombinant Cdc25B, OMFP fluorescence Ex485/Em525 | inhibition, %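 (compounds tested at 10 µM final in the well)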 | 65,000 tested, 0.1% active; in the data active = inhibition above about 50%
# Target sequence (P30305 whole entry, looked up, the tested form may be a part): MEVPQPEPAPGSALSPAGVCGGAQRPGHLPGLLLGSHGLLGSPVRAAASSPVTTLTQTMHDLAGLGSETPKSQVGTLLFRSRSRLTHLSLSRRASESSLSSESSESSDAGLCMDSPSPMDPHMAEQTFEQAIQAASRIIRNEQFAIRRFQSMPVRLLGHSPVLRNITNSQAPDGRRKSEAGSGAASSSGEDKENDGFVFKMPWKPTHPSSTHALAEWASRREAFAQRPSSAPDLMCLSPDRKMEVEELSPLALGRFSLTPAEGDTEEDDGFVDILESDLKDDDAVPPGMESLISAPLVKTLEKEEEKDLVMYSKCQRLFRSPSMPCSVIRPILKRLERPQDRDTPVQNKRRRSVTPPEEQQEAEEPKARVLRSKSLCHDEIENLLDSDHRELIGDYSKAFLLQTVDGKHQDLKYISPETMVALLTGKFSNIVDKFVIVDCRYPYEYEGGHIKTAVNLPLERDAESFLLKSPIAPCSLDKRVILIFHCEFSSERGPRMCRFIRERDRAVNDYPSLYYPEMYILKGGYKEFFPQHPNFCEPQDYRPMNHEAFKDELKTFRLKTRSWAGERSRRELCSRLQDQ
# The depositor's hits bear a star; ? = inconclusive; nt = no result shown. Compounds with a hit are over-represented: about 5.7% of the library has one in this group of screens.
SMILES,Hsp90 block,DUSP1 inh,Abs 340nm,NADH coupling,Autofluor 339,Cdc25B block
COC(=O)C1=C(C)NC2=C(C(=O)CCC2)C1c1ccsc1 (configuration not stated),1,-6,1.1,6%,1.9,-4
CCc1nc(-c2ccc(-c3ccc(OC)cc3)nc2OC)no1,-2,21,1.1,5%,2.1*,-5
Cc1ccccc1C(=O)NCc1ccncc1,-1,-18,1,8%,1.1,-7
Cc1cc(N2CCN(C)CC2)nc2ccc(NC(=O)c3ccc(Br)o3)cc12,nt,-2,1.2,2%,1.1,6
CCn1c(SCC(=O)Nc2ccc3c(c2)OCO3)nnc1-c1ccccc1O,12,4,0.99,3%,1.1,-7
CC1(c2cccs2)CC(c2cccs2)=C(C#N)C(=O)N1 (configuration not stated),-4,7,1.1,6%,1.1,-1
Cc1ccc(NC(=O)c2cc(N3CCOCC3)nc3ccccc23)cc1,-8,-39,1,10%,1.6,-7
CC(=O)Nc1ccc(NS(=O)(=O)c2cn(C)c(=O)n(C)c2=O)cc1,-4,7,1,3%,1.1,2
COC(=O)C1=C(N)Oc2cc(C)n(CC3CCCO3)c(=O)c2C1c1ccc(Cl)cc1 (configuration not stated),2,-10,1,7%,1.1,-7
C=C(C)CSc1nnc([C@@H](NC(=O)OC(C)(C)C)C(C)CC)o1 (some centres not stated),-1,-1,1,6%,1.1,2
CNC(=O)c1cc2ccc(OC)cc2oc1=O,-15,4,1.2,7%,3.6*,0
CCOC(=O)c1sc2cccc(F)c2c1N,-2,11,0.99,5%,2.7*,-7
Cc1cc(C)n2cc(CSCc3ccco3)nc2n1,0,-4,0.98,5%,1.4,-17
O=S(=O)(Nc1cccc2ncccc12)c1cccs1,12,-6,0.99,6%,1.1,1
CC(N)(Cc1ccc(O)c(O)c1)C(=O)O (configuration not stated),54*,nt,nt,nt,nt,nt
Cc1ccc(-c2nnc3ccc(SCC(=O)N4CCCCC4)nn23)cc1,-2,1,0.98,7%,1.2,-7
COc1ccc(NC(=O)c2cc3c(=O)n(C)c4ccccc4c3n2C)cc1OC,-1,-16,1.1,6%,1,-6
COc1ccccc1N=c1oc2cc(O)ccc2cc1C(N)=O,-1,-3,1.1,15%,3.6*,-9
COc1ccccc1CNc1ccc(N2CCOCC2)c(C(=O)O)c1,-3,8,1,8%,2.2*,-2
CCOC(=O)c1cc2c(=O)n3ccccc3nc2n(Cc2ccccc2Cl)c1=N,-1,-13,1,1%,2.3*,15
COc1ccc(OC)c(NC(=O)CSc2nnc(Cc3cccn3C)n2CCc2ccccc2)c1,-1,65*,1,10%,1,-29
COCCNC(=O)C(C#N)c1nc2ccccc2nc1N1CCCCCC1 (configuration not stated),-1,25,1.1,20%,2.5*,5
NC(=O)C1(N2CCCCC2)CCN(Cc2ccccc2Cl)CC1,3,-20,0.97,10%,1,-11
COc1cc2ccccc2cc1C(=O)Nc1cccnc1,-2,-4,1.1,0%,1.3,0
Cc1cc(OCc2nn[nH]n2)c2c(C)c(Cc3ccccc3)c(=O)oc2c1,-2,16,1.1,10%,3.9*,8
SMILES,Hsp90 block,DUSP1 inh,Abs 340nm,NADH coupling,Autofluor 339,Cdc25B block
CCCC(=O)Nc1ccc2c(c1)C(=O)N(CCC(=O)O)C2=O,-2,8,1.1,9%,3.8*,-8
CN(C)S(=O)(=O)c1ccc(S(=O)(=O)N(Cc2ccccn2)Cc2ccco2)cc1,4,11,1,5%,1.2,-4
C[N+]1=C2CCCCCN2C(O)(c2ccccc2)C1 (configuration not stated),-1,-6,0.97,5%,1.1,-15
OC1CC(c2ccco2)NC2(CCCCC2)C1 (configuration not stated),nt,-1,0.99,13%,1.1,-11
Nc1ccc2c(C(F)(F)F)cc(=O)oc2c1,-2,-6,1,14%,3.7*,-1
Cc1cc2n(n1)C(c1ccccc1Cl)Nc1ccccc1-2 (configuration not stated),-5,-22,1,3%,1.4,3
CCN(CC)C(=O)c1sc2nc(-c3ccncc3)[nH]c(=O)c2c1C,0,1,1.1,11%,5*,-20
COc1ccc(-c2ccc(-c3nnc(Cc4ccc(OC)c(OC)c4)o3)cc2)cc1,-5,10,1.1,7%,2.6*,-14
Cc1cc(N2CCC(C)CC2)nc2ccc(N3C(=O)CCC3=O)cc12,-1,-1,1,6%,5*,-5
CCOC(=O)c1cc2c(=O)n3ccccc3nc2n(Cc2ccccc2)c1=N,-4,-5,0.98,4%,2.5*,-7
CCC(C)(C)n1nnnc1C(c1cc2cc3c(cc2[nH]c1=O)OCO3)N1CCN(C)CC1 (configuration not stated),0,5,1.1,11%,3.8*,-9
Cc1nn(-c2ccccn2)c2nc(-c3cccs3)cc(C(=O)N3CCOCC3)c12,-6,-2,1.2,8%,2.1*,-11
CCc1nnc(NC(=O)c2cc3ccccc3oc2=O)s1,0,1,1,5%,1,-17
N#Cc1cc2ccc(N3CCOCC3)cc2cc1C#N,-4,-11,1,3%,2.5*,6
COc1cccc(OC)c1C(=O)N1CCN(Cc2ccccc2C)CC1,-3,18,1,17%,0.85,2
Fc1cccc(-n2c(-c3ccco3)nc3nc4ccccc4nc32)c1,-19,5,1.1,5%,3.6*,5
Cc1nn(-c2ccccc2)c2nc(-c3ccco3)cc(C(=O)O)c12,-7,13,1.2,8%,2*,6
Cc1cc2c(cc1C)NC(c1c(C)n(C)n(-c3ccccc3)c1=O)C1=C(CC(C)(C)CC1=O)N2 (configuration not stated),0,nt,1.1,6%,2.6*,nt
COCCCNC(=O)CCCn1c(=O)[nH]c2ccccc2c1=O,2,9,0.99,5%,1.1,-15
O=c1cc(N2CCOCC2)oc2c(-c3ccccc3)cccc12,2,nt,nt,nt,nt,nt
Cn1cccc1P(=O)(c1cccn1C)c1cccn1C,-3,5,1,6%,1.6,-13

# Assay outcomes as filed in PubChem BioAssay.
